The record followed here is PubChem BioAssay (NCI).

A short description of assay [1]: NCI Yeast Anticancer Drug Screen. Data for the rad50 strain (AID 155).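 Further: 0% = growth of vehicle-only cultures of the same strain.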 The settings on record: S. cerevisiae rad50 strain growth inhibition, hits give high values. In short, it runs like this:
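Compounds were tested on a yeast strain with an engineered DNA damage repair alteration; the reported value is growth inhibition normalised to vehicle treatment.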

Assay [2] can be described thus: NCI Yeast Anticancer Drug Screen. Data for the mec2-1 strain (AID 157). The following applies: S. cerevisiae mec2-1 strain, hits give high values. In short, it runs like this:
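mec2-1 yeast strain, carrying an alteration in DNA damage repair or cell cycle control, was exposed to compounds; growth inhibition was measured relative to vehicle-treated controls.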

Assay [3] in a line: NCI Yeast Anticancer Drug Screen. Data for the sgs1 mgt1 strain (AID 161).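 Further: 0% = growth of cultures given vehicle only.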 The settings on record: S. cerevisiae sgs1 mgt1 strain, hits give high values. The essentials:
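Compounds are added to genetically altered yeast, and growth is compared with cultures given vehicle alone to give percent inhibition.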

Assay [4] is described as follows: NCI Yeast Anticancer Drug Screen. Data for the cln2 rad14 strain (AID 165).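 Further: 0% = growth equal to vehicle treated cultures.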 The following applies: S. cerevisiae cln2 rad14 strain, hits give high values. In short, it runs like this: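 Yeast carrying cln2 and rad14 alterations (cell cycle control and DNA damage repair) were exposed to compounds. Growth inhibition was measured against vehicle-treated controls.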

A short description of assay [5]: NCI Yeast Anticancer Drug Screen. Data for the bub3 strain (AID 167). The settings on record: S. cerevisiae bub3 mutant strain, hits give high values. In short, it runs like this:
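Growth of a checkpoint-deficient yeast mutant is measured after compound exposure. Values represent inhibition relative to vehicle.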

A short description of assay [6]: NCI Yeast Anticancer Drug Screen. Data for the mlh1 rad18 strain (AID 175). The settings on record: S. cerevisiae mlh1 rad18 strain growth inhibition, hits give high values. In short, it runs like this: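 Growth inhibition of the yeast strain was measured after compound exposure and expressed relative to vehicle-treated controls. The strain carries defined defects in DNA damage repair.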

The mark [7] stands for this setting: at 5.0 µM (retest, dose inferred, filed as 0.5).
[8] abbreviates: at 50.0 µM (retest, dose inferred, filed as 5.0).

About 79,000 compounds went through this panel and 15% of them were active in at least one assay; those are over-represented in the sample as a whole. Unmarked numbers belong to inactive results. The source made the active and inactive calls. No stated cut-off is given here; in the data, active means growth inhibition above about 70%; inactive means the rest.

Turning to `CC1CCC(C(C)C)C(OC(=O)Nc2ccc(S(=O)(=O)N(C)C)cc2)C1` (stereo not given), the growth inhibition is 25% in assay [1] (setting [7]); 82% (active) in assay [1] (setting [8]); 96% (active) in assay [1] (at 50.0 µM); 18% in assay [2] (setting [7]); 92% (active) in assay [2] (setting [8]); 95.2% (active) in assay [2] (at 50.0 µM). Moreover, the growth inhibition in assay [3] (setting [7]) is 46%; in assay [3] (setting [8]), 83% (active); in assay [3] (at 50.0 µM), 96% (active); in assay [4] (setting [7]) it was 8%; in assay [4] (setting [8]) it was 82% (active); in assay [4] (at 50.0 µM) it was 95.5% (active). Also, the growth inhibition in assay [5] (setting [7]) was 29%; in assay [5] (setting [8]), 90% (active); in assay [5] (at 50.0 µM), 92.5% (active); in assay [6] (setting [7]) it was 32%; in assay [6] (setting [8]) it was 88% (active); in assay [6] (at 50.0 µM) it was 95.8% (active).
As to `O=C(NC1=Nc2c(ncn2COCCO)S(=O)(=O)[N-]1)c1ccccc1.[Ag+]`, the growth inhibition in assay [1] (setting [7]) was 100% (active); in assay [1] (setting [8]) it was 99% (active); in assay [1] (at 50.0 µM), 98.3% (active); in assay [2] (setting [7]), 100% (active); in assay [2] (setting [8]), 100% (active); in assay [2] (at 50.0 µM), 98.2% (active). The growth inhibition in assay [3] (setting [7]) was 99% (active); in assay [3] (setting [8]), 99% (active); in assay [3] (at 50.0 µM) it was 98.5% (active); in assay [4] (setting [7]), 99% (active); in assay [4] (setting [8]), 99% (active); in assay [4] (at 50.0 µM) it was 86% (active). Moreover, the growth inhibition in assay [5] (setting [7]) was 100% (active); in assay [5] (setting [8]), 99% (active); in assay [5] (at 50.0 µM), 98.3% (active); in assay [6] (setting [7]) it was 99% (active); in assay [6] (setting [8]) it was 99% (active); in assay [6] (at 50.0 µM), 97.3% (active).
`N#CC(C(=O)CCCC(=O)Nc1cccc([N+](=O)[O-])c1)c1cccc2ccccc12` (stereo not given): the growth inhibition in assay [1] (setting [7]) is 8%; in assay [1] (setting [8]), 10%; in assay [1] (at 50.0 µM) it was 32.5%; in assay [2] (setting [7]), 18%; in assay [2] (setting [8]), 3%; in assay [2] (at 50.0 µM), 22.1%. The growth inhibition was 8% in assay [3] (setting [7]); 7% in assay [3] (setting [8]); 17.1% in assay [3] (at 50.0 µM); 4% in assay [4] (setting [7]); 11% in assay [4] (setting [8]); 22.6% in assay [4] (at 50.0 µM). For the same molecule, the growth inhibition in assay [5] (setting [7]) was 4%; in assay [5] (setting [8]), 2%; in assay [5] (at 50.0 µM) it was 6.2%; in assay [6] (setting [7]), 5%; in assay [6] (setting [8]), 18%; in assay [6] (at 50.0 µM) it was 31.2%.
For `CC(=O)N(C)c1ccc2c(c1)Cc1ccccc1-2`, the growth inhibition in assay [1] (setting [7]) is 2%; in assay [1] (setting [8]), 34%; in assay [1] (at 50.0 µM), 42.6%; in assay [2] (setting [7]), 1%; in assay [2] (setting [8]), 21%; in assay [2] (at 50.0 µM) it was 27.4%. Also, the growth inhibition in assay [3] (setting [7]) is 1%; in assay [3] (setting [8]), 36%; in assay [3] (at 50.0 µM), 42.7%; in assay [4] (setting [7]) it was -2%; in assay [4] (setting [8]) it was 16%; in assay [4] (at 50.0 µM) it was 14.8%. Moreover, the growth inhibition is 16% in assay [5] (setting [7]); 86% (active) in assay [5] (setting [8]); 58.3% in assay [5] (at 50.0 µM); -2% in assay [6] (setting [7]); 30% in assay [6] (setting [8]); 23.1% in assay [6] (at 50.0 µM).
With `CCc1cc(/C=C\c2ccnc3ccccc23)ccc1N(C)C`, the growth inhibition is -1% in assay [1] (setting [7]); 99% (active) in assay [1] (setting [8]); 98.2% (active) in assay [1] (at 50.0 µM); -17% in assay [2] (setting [7]); 91% (active) in assay [2] (setting [8]); 98.4% (active) in assay [2] (at 50.0 µM). For the same molecule, the growth inhibition in assay [3] (setting [7]) was -1%; in assay [3] (setting [8]) it was 95% (active); in assay [3] (at 50.0 µM), 98.3% (active); in assay [4] (setting [7]), -12%; in assay [4] (setting [8]), 81% (active); in assay [4] (at 50.0 µM), 93.5% (active). Besides, the growth inhibition in assay [5] (setting [7]) is -6%; in assay [5] (setting [8]), 93% (active); in assay [5] (at 50.0 µM), 98.1% (active); in assay [6] (setting [7]), -8%; in assay [6] (setting [8]) it was 97% (active); in assay [6] (at 50.0 µM) it was 98% (active).
Take `COc1ccc(-c2csc(C)n2)cc1OC`: the growth inhibition in assay [1] (setting [7]) was 5%; in assay [1] (setting [8]), 1%; in assay [1] (at 50.0 µM) it was 21.4%; in assay [2] (setting [7]), 2%; in assay [2] (setting [8]), 4%; in assay [2] (at 50.0 µM) it was 3.35%. Further, the growth inhibition is 1% in assay [3] (setting [7]); 7% in assay [3] (setting [8]); 16.1% in assay [3] (at 50.0 µM); 3% in assay [4] (setting [7]); -3% in assay [4] (setting [8]); 30.3% in assay [4] (at 50.0 µM). Besides, the growth inhibition was 0% in assay [5] (setting [7]); 9% in assay [5] (setting [8]); 0.25% in assay [5] (at 50.0 µM); 2% in assay [6] (setting [7]); 11% in assay [6] (setting [8]); 8.5% in assay [6] (at 50.0 µM).
Regarding `Cc1ccc(NC(=O)CC2SC(N)=NC2=O)cc1C` (stereo not given), the growth inhibition in assay [1] (setting [7]) was -1%; in assay [1] (setting [8]), -1%; in assay [1] (at 50.0 µM) it was 87.5% (active); in assay [2] (setting [7]), 3%; in assay [2] (setting [8]), 8%; in assay [2] (at 50.0 µM), 89.3% (active). The growth inhibition is -2% in assay [3] (setting [7]); 5% in assay [3] (setting [8]); 91.2% (active) in assay [3] (at 50.0 µM); 8% in assay [4] (setting [7]); 4% in assay [4] (setting [8]); 80.2% (active) in assay [4] (at 50.0 µM). Also, the growth inhibition is 0% in assay [5] (setting [7]); -4% in assay [5] (setting [8]); 89.1% (active) in assay [5] (at 50.0 µM); -1% in assay [6] (setting [7]); 6% in assay [6] (setting [8]); 90.3% (active) in assay [6] (at 50.0 µM).
In the case of `C/C(=N\NC(N)=S)c1ccc(C2CCCCC2)cc1`, the growth inhibition in assay [1] (setting [7]) was 73% (active); in assay [1] (setting [8]) it was 97% (active); in assay [1] (at 50.0 µM), 97.2% (active); in assay [2] (setting [7]), 68%; in assay [2] (setting [8]) it was 98% (active); in assay [2] (at 50.0 µM), 95.7% (active). The growth inhibition in assay [3] (setting [7]) is 88% (active); in assay [3] (setting [8]), 99% (active); in assay [3] (at 50.0 µM) it was 98.2% (active); in assay [4] (setting [7]), 61%; in assay [4] (setting [8]) it was 97% (active); in assay [4] (at 50.0 µM), 97% (active). Also, the growth inhibition in assay [5] (setting [7]) was 60%; in assay [5] (setting [8]) it was 97% (active); in assay [5] (at 50.0 µM) it was 96.2% (active); in assay [6] (setting [7]) it was 83% (active); in assay [6] (setting [8]), 97% (active); in assay [6] (at 50.0 µM), 94.5% (active).
Take `CN(C)C(=O)c1cc(Br)cc(-c2ccccc2)c1O`: the growth inhibition is 4% in assay [1] (setting [7]); 77% (active) in assay [1] (setting [8]); 55.1% in assay [1] (at 50.0 µM); 0% in assay [2] (setting [7]); 84% (active) in assay [2] (setting [8]); 73% (active) in assay [2] (at 50.0 µM). The growth inhibition is 3% in assay [3] (setting [7]); 86% (active) in assay [3] (setting [8]); 75.8% (active) in assay [3] (at 50.0 µM); 2% in assay [4] (setting [7]); 63% in assay [4] (setting [8]); 38.6% in assay [4] (at 50.0 µM). The growth inhibition in assay [5] (setting [7]) was 1%; in assay [5] (setting [8]) it was 88% (active); in assay [5] (at 50.0 µM), 87.5% (active); in assay [6] (setting [7]) it was -4%; in assay [6] (setting [8]), 92% (active); in assay [6] (at 50.0 µM), 51.8%.
With `CC(=O)c1sc2c(c1O)c(=O)n(-c1ccccc1)c(=S)n2-c1ccccc1`, the growth inhibition in assay [1] (setting [7]) was -4%; in assay [1] (setting [8]), 75% (active); in assay [1] (at 50.0 µM) it was 68.3%; in assay [2] (setting [7]), 19%; in assay [2] (setting [8]), 83% (active); in assay [2] (at 50.0 µM) it was 67.4%. Further, the growth inhibition is 10% in assay [3] (setting [7]); 88% (active) in assay [3] (setting [8]); 75.5% (active) in assay [3] (at 50.0 µM); 16% in assay [4] (setting [7]); 95% (active) in assay [4] (setting [8]); 80% (active) in assay [4] (at 50.0 µM). The growth inhibition in assay [5] (setting [7]) was 25%; in assay [5] (setting [8]) it was 94% (active); in assay [5] (at 50.0 µM) it was 58.4%; in assay [6] (setting [7]), -11%; in assay [6] (setting [8]), 87% (active); in assay [6] (at 50.0 µM), 29.9%.
